The record followed here is PubChem BioAssay AID743171 (National Center for Advancing Translational Sciences (NCATS), 2013).

Values joined by “and” are separate entries in the source; they are usually repeats but may differ in a detail not shown here. Identical values can stand only once. Inconclusive results are not listed. Active and inactive are the calls of the source. The call rests on the fitted dose curve; in most records, active means well fitted inhibition curve with a large enough effect; inconclusive means small, poorly fitted or top-dose-only effect; inactive means flat fitted curve, though single readings scatter.

Sequence of 15-hydroxyprostaglandin dehydrogenase [NAD(+)] (Homo sapiens) (P15428 whole entry, looked up): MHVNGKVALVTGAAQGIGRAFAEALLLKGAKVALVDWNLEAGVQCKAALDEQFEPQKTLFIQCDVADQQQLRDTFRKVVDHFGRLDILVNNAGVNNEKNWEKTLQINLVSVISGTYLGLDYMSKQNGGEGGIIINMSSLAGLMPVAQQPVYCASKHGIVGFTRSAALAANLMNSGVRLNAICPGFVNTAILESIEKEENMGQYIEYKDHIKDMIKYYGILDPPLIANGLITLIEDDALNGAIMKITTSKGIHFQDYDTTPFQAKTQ

This assay deals with 15-hydroxyprostaglandin dehydrogenase [NAD(+)] (Homo sapiens) (UniProt P15428). The experiment in a line: Extended Characterization of HPGD Inhibitors: Activity in Primary Assay (HPGD). Conditions: recombinant HPGD, NADH fluorescence, PGE2 substrate; series mostly up to 57.1 µM. The method, boiled down:
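qHTS with several compound concentrations: 15 min room-temperature preincubation with 20 nM final enzyme, then PGE2/NAD+ addition (solution at 30 uM/1 mM). Activity taken as the normalized change in NADH fluorescence (340/450 nm) over four 30-s reads.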
As for `CC(C)(C)c1cccc(-n2cnc3cc(C(=O)N4CCCCC4)ccc32)c1`, the Potency is 171 nM (active). To `CCCCn1cnc2cc(C(=O)N3CCCCC3)ccc21` belongs 68.1 nM (active). For `O=C(c1ccc2c(c1)ncn2-c1ccc(C(F)(F)F)cc1)N1CCCCC1`, the Potency is 85.7 nM (active). As for `CC(C)(C)n1cnc2cc(C(=O)N3CCCCC3)ccc21`, the Potency is 34.1 nM (active). In the case of `Cc1ccc(-n2c(C)cc(-c3nnc4n3CCCCC4)c2C)cc1`, the Potency was 34.1 nM (active). Take `CC(C)(C)c1ccc(CSc2nc3ncc(Br)cc3[nH]2)cc1`: the Potency result was “inactive”. For the compound `Cc1cc(-c2nnc3n2CCCC3)c(C)n1-c1ccccc1`, the Potency was 192 nM (active). In the case of `Cc1cc(-c2nnc3n2CCCCC3)c(C)n1-c1ccc(Cl)c(Cl)c1` it was 21.5 nM (active). `FC(F)(F)c1ccc(-c2nc(-c3nnc4n3CCCCC4)c(C(F)(F)F)o2)cc1`: the Potency entry is “inactive”. As for `O=C(c1ccc2c(c1)ncn2-c1ccc(Cl)cc1)N1CCCCC1`, the Potency is 21.5 nM (active). To `COc1cccc(-n2cnc3cc(C(=O)N4CCCCC4)ccc32)c1` belongs 19.2 nM (active). `Cc1cc(-c2nnc3n2CCCCC3)c(C)n1-c1cccc(Cl)c1`: the Potency was 34.1 nM (active). Consider `N#Cc1ccc(CSc2nc3ncc(Br)cc3[nH]2)cc1`, for which the Potency is 482 nM (active). With `Cc1cc(-c2nnc3n2CCCCC3)c(C)n1-c1ccc(F)cc1`, the Potency was 121 nM (active). Consider `c1ccc(-n2ccc(-c3nnc4n3CCCCC4)c2)cc1`, for which the Potency was 607 nM (active).

For `Cc1cccc(-n2cnc3cc(C(=O)N4CCC(Br)CC4)ccc32)c1`, the Potency was 76.4 nM (active). To `Cc1cccc(-n2cnc3cc(C(=O)N4CCOCC4)ccc32)c1` belongs 3040 nM (active). In the case of `Cc1cc(-c2nnc3n2CCCCC3)c(C)n1-c1cccc(C#N)c1`, the Potency is 76.4 nM (active). With `Cc1cc(-c2nnc3n2CCCCCCC3)c(C)n1-c1ccccc1`, the Potency is 383 nM (active). In the case of `Cc1cc(-c2nnc3n2CCC3)c(C)n1-c1ccccc1`, the Potency is 3040 nM (active). Turning to `c1ccc(-n2cc(-c3nnc4n3CCCCC4)cn2)cc1`, the Potency was 3830 nM (active).

Consider `Cc1cccc(-n2cnc3cc(C(=O)N4CCC(N5CCOCC5)CC4)ccc32)c1`, for which the Potency result was “inactive”. For `Cc1cc(-c2nnc3n2CCCCC3)c(C)n1-c1ccncc1`, the Potency was 383 nM (active). On to `CCOC(=O)c1ccc(-n2cnc3cc(C(=O)N4CCCCC4)ccc32)cc1`, for which the Potency is 13.6 nM (active). Take `Cc1cc(-c2nnc3n2CCCCCC3)c(C)n1-c1ccccc1`: the Potency was 242 nM (active).

`Cc1ccc(-n2cnc3cc(C(=O)N4CCCCC4)ccc32)cc1`: the Potency is 19.2 nM (active).

For `Cc1cccc(-n2cnc3cc(C(=O)N4CCCC4)ccc32)c1`, the Potency is 383 nM (active). Consider `Cc1cc(-c2nnc3n2CCCCC3)c(C)n1-c1cccc2ccccc12`, for which the Potency was 54.1 nM (active) and 108 nM (active). For the compound `Cc1cccc(-n2cnc3cc(C(=O)NC4CCCC4)ccc32)c1`, the Potency is 961 nM (active).

Regarding `Clc1cccc(CSc2nc3ncc(Br)cc3[nH]2)c1`, the Potency was 242 nM (active).
